Most compounds without a hit are left out; they make up all but 13% or so of the library.
L major viab: inhibitors of Leishmania major promastigote growth; Leishmania major promastigotes, resazurin fluorescence viability; inhibition, % at 10 µM; actives 9% (n = 200,000); AID 1063; in the data active = inhibition above about 50%;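 also: promastigotes grown with compound for 44 hours at 28 °C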
WT yeast gro inh: growth inhibition of WT yeast, mitochondrial fusion screen. actives 2.1% (n = 190,000). inhibition, % at 10 µM. mitochondrial fusion phenotypic screen, WT strain. AID 1362; in the data active = inhibition above about 58%; tested in S. cerevisiae
RAM inhibit: yeast RAM network inhibition; inhibition, % at 50 µM; S. cerevisiae dse1pr::URA3 reporter, 5-FOA growth OD615, 2 d; analog-sensitive cbk1-as2 kinase mutant strain; actives 1.8% (n = 190,000);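 active = inhibition above a set limit, 3 SD over mean compound inhibition, cut at about 8.4% in these data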;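 also: inhibition rescues growth on 5-FOA so higher OD means more RAM inhibition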
CHOP inh: inhibitors of CHOP induction in ER stress response; inhibition, % at 10 µM; CHO-K1 CHOP-promoter luciferase, tunicamycin-induced, 15-18 h; AID 2732; actives 3.8% (n = 220,000);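 active = compounds that reduced the stress-induced luciferase reporter signal by more than about 70% of percent inhibition, limit read from the data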
A number is an active result.

Screening O=C(NCc1ccccc1Cl)C1CCN(C(=O)c2sccc2-n2cccc2)CC1 returned L major viab inactive, WT yeast gro inh inactive, RAM inhibit 8.9 and CHOP inh inactive.
Screening CCc1nnc(NC(=O)CCC(=O)N2CCN(C3c4ccccc4-c4ccccc43)CC2)s1 returned L major viab 51.4, WT yeast gro inh inactive, RAM inhibit inactive and CHOP inh inactive.
For CC(=O)c1nn(-c2cccc(Br)c2)cc1C(=O)c1ccccc1 the results were L major viab inactive, WT yeast gro inh inactive, RAM inhibit inactive and CHOP inh 74.
For O=[N+]([O-])c1ccccc1/C=N/N1CCN(c2ccncc2S(=O)(=O)N2CCCCC2)CC1 the results were L major viab 99, WT yeast gro inh inactive, RAM inhibit inactive and CHOP inh inactive.
`Cn1cc(C(=O)NCc2cccs2)c(=O)c2cc(S(=O)(=O)N3CCCC3)ccc21` gave L major viab inactive, WT yeast gro inh inactive, RAM inhibit inactive and CHOP inh inactive.
`Clc1cccc(-c2nc(NCCN3CCOCC3)c3ccccc3n2)c1` gave L major viab 75.4, WT yeast gro inh inactive, RAM inhibit inactive and CHOP inh inactive.
COc1cc(/C=N/NC(N)=O)ccc1OC(=O)c1cccs1 was read as L major viab inactive, WT yeast gro inh inactive, RAM inhibit inactive and CHOP inh inactive.
`COc1ccc(C(=O)Nc2ccc(SC(F)F)cc2)cc1` gave L major viab inactive, WT yeast gro inh inactive, RAM inhibit inactive and CHOP inh inactive.
For Cc1cccc(NC(=S)N/N=C(\c2ccccc2)C(C)C)c1 the results were L major viab inactive, WT yeast gro inh 73, RAM inhibit inactive and CHOP inh inactive.
For COc1cc(/C=C/C(=O)OCC(=O)NC(=O)NC23CC4CC(CC(C4)C2)C3)ccc1OCC#N the results were L major viab 93, WT yeast gro inh inactive, RAM inhibit inactive and CHOP inh inactive.
Cc1ccc(-c2c[n+](CC(=O)c3ccc(Br)cc3)c3n2CCCCC3)cc1 was read as L major viab 100.5, WT yeast gro inh inactive, RAM inhibit inactive and CHOP inh inactive.
For Cc1ccc(-n2c(C)cc(/C=N/NC(=O)c3ccc(CN4CCOCC4)cc3)c2C)cc1 the results were L major viab 53, WT yeast gro inh inactive, RAM inhibit inactive and CHOP inh inactive.
For O=C(c1ccccc1)c1ccccc1N/C=C/c1nnnn1-c1ccccc1 the results were L major viab 54, WT yeast gro inh inactive, RAM inhibit inactive and CHOP inh inactive.
`CCOc1ccc(N2CC(C(=O)Nc3cccc(S(=O)(=O)NC4=NCCC4)c3)CC2=O)cc1` (configuration not stated) gave CHOP inh inactive.
CC/C(O)=C1\C(=O)CC(c2ccccc2)CC1=NCCc1c(C)[nH]c2ccc(C)cc12 (configuration not stated) was read as L major viab 73, WT yeast gro inh inactive, RAM inhibit inactive and CHOP inh inactive.
`CCOc1ccc(-c2ccc(SC)nn2)cc1` gave L major viab inactive, WT yeast gro inh 68, RAM inhibit inactive and CHOP inh inactive.
For Cc1nc(NCc2ccccc2)[nH]c(=O)c1CCC(C)C the results were L major viab inactive, WT yeast gro inh inactive, RAM inhibit inactive and CHOP inh 76.
`Cc1ccccc1NC(c1cccc(Cl)c1)c1nnnn1C1CCCCC1` (configuration not stated) gave L major viab inactive, WT yeast gro inh inactive, RAM inhibit inactive and CHOP inh 87.
Cc1cc(=O)n2nc(-c3ccccc3)sc2n1 was read as L major viab inactive, WT yeast gro inh inactive, RAM inhibit inactive and CHOP inh inactive.
Screening CC(C)OC(=O)c1ccc(N)cc1 returned L major viab inactive, WT yeast gro inh inactive, RAM inhibit inactive and CHOP inh inactive.
For Cn1c(=NC(=O)CN2C(=O)C3CC=CCC3C2=O)sc2ccccc21 (configuration not stated) the results were L major viab 99, WT yeast gro inh inactive, RAM inhibit inactive and CHOP inh inactive.
Cc1ccc(C)c(OCCCCCn2ccnc2)c1 was read as L major viab 100.2, WT yeast gro inh inactive, RAM inhibit inactive and CHOP inh inactive.
CC(=O)N/N=C(\N)c1nonc1N was read as CHOP inh inactive.
For CC(C)Cn1c2c(c(O)c(C(=O)Nc3ccc(F)cc3)c1=O)CCCC2 the results were L major viab inactive, WT yeast gro inh inactive, RAM inhibit inactive and CHOP inh inactive.
Screening CCOC(=O)c1cc(=O)c2ccc(OCC(=O)Nc3ccccc3)cc2o1 returned CHOP inh inactive.
COCCn1c(/C=C/c2ccccc2)nc2ccccc21 was read as L major viab inactive, WT yeast gro inh inactive, RAM inhibit inactive and CHOP inh inactive.
Cc1n[nH]c(C)c1S(=O)(=O)N(CC(=O)Nc1ccc2c(c1)OCCO2)c1ccc(C(C)C)cc1 was read as L major viab 56, WT yeast gro inh inactive, RAM inhibit inactive and CHOP inh inactive.
For Cn1c(C(=O)NCCCN2CCCCCC2)cc2c(=O)n(C)c3ccccc3c21 the results were L major viab 67, WT yeast gro inh inactive, RAM inhibit inactive and CHOP inh inactive.
Screening CCc1ccc(C(=O)COC(=O)CNC(=O)COc2ccccc2)cc1 returned L major viab inactive, WT yeast gro inh inactive, RAM inhibit inactive and CHOP inh inactive.
O=C(O)C1CSC2(c3ccc(Br)cc3)CCC(=O)N12 (configuration not stated) was read as L major viab inactive, WT yeast gro inh inactive, RAM inhibit inactive and CHOP inh inactive.
Screening O=C(CSc1ncn[nH]1)N1c2ccccc2Sc2ccccc21 returned CHOP inh inactive.
Screening O=[N+]([O-])c1ccc(/C=N/N2CCN(c3ccncc3S(=O)(=O)N3CCCCC3)CC2)cc1 returned L major viab 99, WT yeast gro inh inactive, RAM inhibit inactive and CHOP inh inactive.
`CCNC(=S)N(Cc1cc2cc(C)ccc2[nH]c1=O)C1CCCC1` gave L major viab inactive, WT yeast gro inh inactive, RAM inhibit inactive and CHOP inh inactive.
O=c1c2ccccc2nc(-c2ccccc2)n1Cc1ccco1 was read as L major viab inactive, WT yeast gro inh inactive, RAM inhibit inactive and CHOP inh inactive.
Screening CCc1ccc(NC2=CC(=O)CC(c3ccco3)C2)cc1 (configuration not stated) returned L major viab 63, RAM inhibit inactive and CHOP inh inactive.
O=C(Nc1nc(-c2ccc(S(=O)(=O)N3CCCC3)cc2)cs1)C1COc2ccccc2O1 (configuration not stated) was read as L major viab 84, WT yeast gro inh inactive, RAM inhibit inactive and CHOP inh inactive.
Cc1cc(=O)[nH]c(-n2ncc(C#N)c2N)n1 was read as L major viab inactive, WT yeast gro inh inactive, RAM inhibit inactive and CHOP inh inactive.
Screening CS(=O)(=O)Oc1ccc(Br)cc1/C=C1/N=C(c2ccco2)OC1=O returned L major viab inactive, WT yeast gro inh inactive, RAM inhibit inactive and CHOP inh inactive.

Bioassay records: PubChem, several laboratories
